The source made the active and inactive calls.
What was measured:
[1] = E. coli DRC41 culture turbidity changes, primary screen, E. coli filamentation inducer project, strain DRC41, OD650, 48 h (AID 1152);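 note: E. coli MC1000 strain DRC41 lacking acrAB efflux pump and sulA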; details: E. coli DRC41 (acrAB sulA), higher = more signal, called active from +8 up or from −8 down
[2] = small-molecule binders of probe aLefty1, primary screen, biochemical, small-molecule microarray, 635/667 nm fluorescence (AID 1153); details: higher = more signal;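 note: score merges spot fluorescence with signal-to-noise ratio from the scanned slide images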
[3] = PSAC antagonists in infected red cells, primary screen, cell-based, P. falciparum Indochina, OD700, 1 h (AID 1154); details: P. falciparum Indochina infected RBC osmotic lysis, higher = more signal, called active from +8 up or from −8 down
[4] = PSAC antagonists in infected red cells, primary screen, cell-based, P. falciparum Indochina, OD700, 2 h (AID 1155);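 note: lysis reports solute entry through the parasite surface anion channel PSAC; channel blockers reduce lysis of infected cells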; details: P. falciparum Indochina infected erythrocytes, osmotic lysis OD700; higher = more signal, called active from +8 up or from −8 down
[5] = osmotic lysis modulators in infected erythrocytes, primary screen, PSAC antagonist project, cell-based, P. falciparum Indochina, OD700, 3 h (AID 1156); details: higher = more signal, called active from +8 up or from −8 down
[6] = PSAC antagonists in infected red cells, primary screen, cell-based, P. falciparum Indochina, OD700, 18 h (AID 1157); details: P. falciparum Indochina infected erythrocytes, osmotic lysis OD700, 18 h; higher = more signal, called active from +8 up or from −8 down
[7] = modulators of S6 phosphorylation in cells, primary screen, cell-based, A549, cytoblot, luminescence, serum-stimulated (AID 1158); details: A549 phospho-S6 cytoblot, 5 h, higher = more signal;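 note: serum-stimulated A549 lung adenocarcinoma cells; signal is phosphorylated S6 detected by cytoblot immunostaining with HRP secondary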
[8] = target: NADPH oxidase 2 (Homo sapiens) (UniProt P04839); test: NOX2-dependent H2O2 signal modulators, primary screen, NOX inhibitor project, cell-based, HEK293-NOX2, PMA-stimulated, Amplex Red fluorescence (AID 1159); details: 45 min, higher = more signal, called active from +8 up or from −8 down; note: test concentration not given here
[9] = target: NADPH oxidase 4 (Homo sapiens) (UniProt Q9NPH5); test: NOX4-dependent H2O2 signal modulators, primary screen, NOX inhibitor project, cell-based, HEK293-NOX4, tetracycline-induced, Amplex Red fluorescence (AID 1160); details: 45 min, higher = more signal, called active from +8 up or from −8 down
[10] = target: NADPH oxidase 5 (Homo sapiens) (UniProt Q96PH1); test: NOX5-dependent H2O2 signal modulators, primary screen, NOX inhibitor project, cell-based, HEK293-NOX5, Amplex Red fluorescence (AID 1161); details: HEK293-NOX5, ionomycin, 45 min, higher = more signal
Chain of NADPH oxidase 5 (Homo sapiens) (Q96PH1 whole entry, looked up): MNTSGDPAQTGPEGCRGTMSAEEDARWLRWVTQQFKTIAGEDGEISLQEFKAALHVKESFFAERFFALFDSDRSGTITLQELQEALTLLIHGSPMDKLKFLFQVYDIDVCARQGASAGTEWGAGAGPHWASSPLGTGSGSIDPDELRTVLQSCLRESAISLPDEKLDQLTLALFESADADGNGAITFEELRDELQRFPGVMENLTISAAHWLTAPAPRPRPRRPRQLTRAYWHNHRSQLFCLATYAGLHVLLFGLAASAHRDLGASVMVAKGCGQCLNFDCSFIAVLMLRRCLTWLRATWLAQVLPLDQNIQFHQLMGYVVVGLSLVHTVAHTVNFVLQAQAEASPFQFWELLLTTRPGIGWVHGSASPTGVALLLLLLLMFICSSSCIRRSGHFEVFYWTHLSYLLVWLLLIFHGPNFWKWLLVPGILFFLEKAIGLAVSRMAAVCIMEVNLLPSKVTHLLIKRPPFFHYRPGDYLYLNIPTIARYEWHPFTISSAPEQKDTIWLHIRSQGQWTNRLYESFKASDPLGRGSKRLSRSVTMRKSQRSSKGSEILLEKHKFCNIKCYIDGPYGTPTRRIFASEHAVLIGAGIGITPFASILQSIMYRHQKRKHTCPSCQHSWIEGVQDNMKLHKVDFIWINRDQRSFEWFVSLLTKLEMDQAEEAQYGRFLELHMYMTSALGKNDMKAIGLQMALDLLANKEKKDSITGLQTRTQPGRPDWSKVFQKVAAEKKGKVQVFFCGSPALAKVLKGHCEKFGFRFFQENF

Chain of NADPH oxidase 4 (Homo sapiens) (Q9NPH5 whole entry, looked up): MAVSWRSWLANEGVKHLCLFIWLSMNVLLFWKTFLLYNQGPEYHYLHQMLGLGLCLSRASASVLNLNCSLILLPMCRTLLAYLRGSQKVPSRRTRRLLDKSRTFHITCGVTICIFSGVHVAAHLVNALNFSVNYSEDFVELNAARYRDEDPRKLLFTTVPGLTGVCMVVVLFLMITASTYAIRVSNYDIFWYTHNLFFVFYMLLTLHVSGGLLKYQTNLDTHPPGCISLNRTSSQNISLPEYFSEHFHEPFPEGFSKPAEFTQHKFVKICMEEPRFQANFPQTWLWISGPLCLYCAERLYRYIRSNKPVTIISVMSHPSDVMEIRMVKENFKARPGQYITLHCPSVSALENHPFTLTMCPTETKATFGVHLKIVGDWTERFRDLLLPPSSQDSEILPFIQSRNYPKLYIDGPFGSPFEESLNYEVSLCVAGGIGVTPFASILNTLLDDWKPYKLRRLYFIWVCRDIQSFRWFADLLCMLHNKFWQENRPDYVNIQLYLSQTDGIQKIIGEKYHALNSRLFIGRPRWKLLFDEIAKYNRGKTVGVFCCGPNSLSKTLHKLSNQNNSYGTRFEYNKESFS
Chain of NADPH oxidase 2 (Homo sapiens) (P04839 whole entry, looked up): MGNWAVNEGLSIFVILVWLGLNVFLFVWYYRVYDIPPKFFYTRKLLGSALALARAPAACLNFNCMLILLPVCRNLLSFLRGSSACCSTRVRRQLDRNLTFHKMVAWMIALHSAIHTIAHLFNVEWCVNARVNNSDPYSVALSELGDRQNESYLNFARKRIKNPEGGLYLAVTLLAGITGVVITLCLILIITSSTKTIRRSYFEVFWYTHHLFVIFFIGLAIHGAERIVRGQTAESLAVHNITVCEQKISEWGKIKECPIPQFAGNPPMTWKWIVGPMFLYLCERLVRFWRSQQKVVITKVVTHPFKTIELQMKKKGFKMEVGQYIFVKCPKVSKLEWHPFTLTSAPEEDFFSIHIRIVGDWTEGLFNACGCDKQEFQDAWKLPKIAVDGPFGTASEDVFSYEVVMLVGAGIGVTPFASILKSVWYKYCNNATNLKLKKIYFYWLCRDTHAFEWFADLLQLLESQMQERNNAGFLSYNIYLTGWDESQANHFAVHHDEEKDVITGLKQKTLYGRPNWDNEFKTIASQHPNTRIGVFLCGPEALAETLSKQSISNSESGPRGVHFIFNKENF

Row | SMILES | z-score [1] | composite z-score [2] | z-score [3] | z-score [4] | z-score [5] | z-score [6] | z-score [7] | z-score [8] | z-score [9] | z-score [10]
1 | O=C1c2ccccc2[C@](Cc2ccccc2I)(C(=O)NC2CC2)[C@H](c2ccc(CO)cc2)N1Cc1ccccc1C(F)(F)F | -1.14 (inactive) | -0.0902 | 8.14 (active) | 0.789 (inactive) | 4.29 (inactive) | -0.165 (inactive) | 2.18 | 0.459 (inactive) | -1.34 (inactive) | -2.92
2 | CO[C@H]1O[C@H](CO)[C@@H](OC(=O)CCc2ccccc2)[C@H](OC(=O)c2cc3ccccc3[nH]2)[C@H]1OC(=O)c1cc2ccccc2[nH]1 | 2.71 (inactive) | -0.162 | 2.39 (inactive) | 0.923 (inactive) | -2.27 (inactive) | 1.1 (inactive) | 2.17 | -0.601 (inactive) | 0.0901 (inactive) | 0.855
3 | COC(=O)[C@@]1(Cc2ccc(F)cc2)[C@H]2c3cc(C(=O)N(C)C)n(Cc4c(CO)[nH]cc(C)c4=O)c3C[C@H]2CN1C(=O)c1ccccc1 | -1.35 (inactive) | 0.0752 | 0.756 (inactive) | 0.19 (inactive) | 0.865 (inactive) | 0.816 (inactive) | -0.122 | 0.31 (inactive) | -0.0408 (inactive) | -3.5
4 | CC(C)CNC(=O)[C@@H]1c2ccccc2C(=O)N(C2CCCCC2)[C@H]1c1ccc(CO)cc1 | 3.5 (inactive) | 0.259 | 1.36 (inactive) | 0.387 (inactive) | 0.472 (inactive) | -0.288 (inactive) | 1.24 | -0.318 (inactive) | 1.42 (inactive) | 0.297
5 | C=C(/C(=C/C[C@@H](OC(C)=O)c1ccc(CO)o1)c1cc(C(=O)OC)ccc1OC)C(C)C | 0.225 (inactive) | -0.0536 | 4.3 (inactive) | 0.758 (inactive) | 1.35 (inactive) | 0.479 (inactive) | -0.0642 | -0.169 (inactive) | -0.673 (inactive) | -0.988
6 | COC(=O)c1c2oc(c1C(=O)OC)C(=O)N1CCC[C@H]1Cn1nncc1CN(Cc1ccccc1)C(=O)N[C@H](CO)CC2 | 1.53 (inactive) | 0.0429 | 0.834 (inactive) | 0.609 (inactive) | -0.418 (inactive) | 0.924 (inactive) | 0.429 | -0.521 (inactive) | 0.556 (inactive) | 1.19
7 | C=C[C@@H](C)[C@@H](OC(=O)Nc1ccc(SC)cc1)c1ccc(OCCO)cc1 | -0.707 (inactive) | -0.156 | 29.1 (active) | 20.2 (active) | 4.42 (inactive) | 1.9 (inactive) | 0.241 | -1.21 (inactive) | -0.0499 (inactive) | -0.431
8 | CC(CO)N1C(=O)[C@@H]2[C@H]3C(=O)OCC=C[C@H]3OC23C=CCN(c2ccc(Cl)cc2)C(=O)[C@@H]13 (stereo not given in full) | 0.458 (inactive) | -0.283 | -0.499 (inactive) | -0.219 (inactive) | 0.639 (inactive) | 0.0119 (inactive) | -0.172 | 0.8 (inactive) | 0.28 (inactive) | 1.34
9 | C=CCC(OC(C)=O)[C@@H]1[C@@H](N(Cc2ccc(-c3cccc(C(F)(F)F)c3)o2)C(=O)c2ccc(C)cc2)c2cc(OCCCO)ccc2N1C(=O)Cc1ccc(OC)cc1 (stereo not given in full) | 2.06 (inactive) | 0.0934 | 2.58 (inactive) | 0.0001 (inactive) | 0.636 (inactive) | 0.432 (inactive) | 0.194 | -1.44 (inactive) | 0.641 (inactive) | 0.233
10 | C=CCC(OC(C)=O)[C@@H]1[C@@H](N(Cc2cc3ccccc3o2)C(=O)c2ccc(-c3ccccc3)cc2)c2cc(OCCCO)ccc2N1C(=O)Cc1ccc(OC)cc1 (stereo not given in full) | -1.14 (inactive) | -0.0547 | 0.702 (inactive) | 0.701 (inactive) | 0.365 (inactive) | 0.703 (inactive) | 0.3 | -0.0713 (inactive) | -0.918 (inactive) | 1.09
11 | COCC(=C=CC[C@H](O)c1cccc(OCCO)c1)C[C@H](O)COCc1ccccc1 | -0.0371 (inactive) | 0.213 | 9.2 (active) | 1.07 (inactive) | 0.307 (inactive) | 0.404 (inactive) | -0.234 | -0.436 (inactive) | -0.797 (inactive) | -1.39
12 | COc1ccc([Si](C)(C)[C@H]2[C@H](CC(=O)N3Cc4ccccc4C[C@H]3CO)O[C@@]3(C(=O)N(Cc4ccc(N5C(=O)c6cccc7cccc5c67)cc4)c4ccccc43)[C@@H]2C)cc1 | 0.315 (inactive) | 0.0771 | 4.25 (inactive) | 1.36 (inactive) | 1.67 (inactive) | 1.09 (inactive) | 0.412 | -0.327 (inactive) | 0.252 (inactive) | -1.66
13 | CC(C)C(CO)N1C(=O)[C@@H]2[C@H]3C(=O)OCC=C[C@H]3OC23C=CCN(C(C)(C)C)C(=O)[C@@H]13 (stereo not given in full) | -0.875 (inactive) | -0.155 | 0.897 (inactive) | 0.226 (inactive) | 0.697 (inactive) | 0.0863 (inactive) | -0.154 | 0.997 (inactive) | 0.16 (inactive) | 1.92
14 | CC(C)CNC(=O)[C@@]1(C)c2ccccc2C(=O)N(Cc2cc(C(F)(F)F)cc(C(F)(F)F)c2)[C@H]1c1ccc(CO)cc1 | 0.516 (inactive) | -0.101 | 7.12 (inactive) | 1.13 (inactive) | 2.06 (inactive) | 0.428 (inactive) | -0.404 | -0.766 (inactive) | 0.596 (inactive) | 0.821
15 | CN(C)C(=O)[C@@]1(Cc2ccccc2)COC(c2ccc(OCCCO)cc2)=N1 | 1.54 (inactive) | -0.57 | 20.9 (active) | 3.73 (inactive) | 2.46 (inactive) | 1.09 (inactive) | 0.0912 | -1.26 (inactive) | 0.108 (inactive) | -1.21
16 | C=C(/C(=C/C[C@@H](OC(C)=O)c1ccc(OCCO)cc1)c1cc(C(=O)OC)ccc1OC)C(C)C | -0.2 (inactive) | 0.0794 | 8.16 (active) | 1.11 (inactive) | 1.24 (inactive) | 0.774 (inactive) | -0.219 | -0.323 (inactive) | -0.645 (inactive) | -1.87
17 | C=CCC(OC(C)=O)[C@@H]1[C@@H](N(Cc2ccc(-c3ccccc3)cc2)C(=O)c2ccc(C)cc2)c2cc(OCCCO)ccc2N1C(=O)Cc1ccc2ccccc2c1 (stereo not given in full) | 2.43 (inactive) | -0.0011 | -0.0828 (inactive) | -0.66 (inactive) | -1.45 (inactive) | -0.938 (inactive) | 1.23 | -1.68 (inactive) | 0.934 (inactive) | 1.62
18 | COc1ccc([Si](C)(C)[C@H]2[C@H](CC(=O)N3CCC[C@H]3CO)O[C@@]3(C(=O)N(Cc4ccc(N5CCC5=O)cc4)c4ccccc43)[C@@H]2C)cc1 | -0.691 (inactive) | 0.213 | 10 (active) | 1.8 (inactive) | 0.171 (inactive) | 0.746 (inactive) | 0.783 | 1.93 (inactive) | 1.63 (inactive) | 4.56
19 | C=CCNC(=O)[C@H]1[C@@H]2C(=O)O[C@@H](c3ccccc3)[C@@H](c3ccccc3)N2[C@@H](c2ccc(OCCO)cc2)[C@]12C(=O)N(C(=O)OCCOC)c1ccc(C#Cc3ccc(OC)cc3)cc12 | 2.2 (inactive) | 0.323 | 3.4 (inactive) | 1.31 (inactive) | -0.0152 (inactive) | 0.121 (inactive) | 2.44 | 1.19 (inactive) | 0.615 (inactive) | -0.0482
20 | CCC(CC)C(O)C1C=CC2C(=O)N(c3ccccc3)C(=O)C2N1Nc1ccc([N+](=O)[O-])cc1 (stereo not given) | -0.639 (inactive) | 0.342 | 6.6 (inactive) | 0.997 (inactive) | 0.136 (inactive) | 0.507 (inactive) | -0.469 | -0.272 (inactive) | -0.44 (inactive) | -1.03
21 | CCCCC(=O)N(CCN1CCOCC1)[C@@H]1CC(C(=O)NCCO)=C[C@H](Oc2c(I)cc(CO)cc2OC)[C@H]1O | 1.4 (inactive) | -0.235 | 3.89 (inactive) | 0.756 (inactive) | 0.098 (inactive) | 0.133 (inactive) | -0.0612 | -0.381 (inactive) | 0.577 (inactive) | 0.613
22 | NCCCCCNC(=O)[C@@H]1C[C@@H]2C(=O)N3CCC[C@H]3C(=O)N2[C@@H]1c1ccc(O)cc1 | 0.524 (inactive) | 1.08 | 1.9 (inactive) | 0.106 (inactive) | -0.696 (inactive) | 0.277 (inactive) | -0.596 | 0.105 (inactive) | -1.53 (inactive) | 0.0464
23 | COC(=O)[C@@]1(Cc2ccc(F)cc2)[C@H]2c3cc(C(=O)N(C)C)n(Cc4ccc(O)c(OC)c4)c3C[C@H]2CN1C(=O)c1ccccc1 | -1.45 (inactive) | 0.681 | 3.77 (inactive) | -0.164 (inactive) | 1.74 (inactive) | -1.74 (inactive) | 2 | -2.68 (inactive) | -5.32 (inactive) | -1.16
24 | O=C1O[C@H](c2ccccc2)[C@H](c2ccccc2)N2[C@H]1[C@@H](C(=O)N1CCCCCCC1)[C@]1(C(=O)Nc3ccc(C#CC4(O)CCCCCC4)cc31)[C@H]2c1ccc(O)cc1 | 0.507 (inactive) | 2.47 | 0.839 (inactive) | 0.222 (inactive) | 1.34 (inactive) | 0.491 (inactive) | 0.148 | 1.33 (inactive) | 0.803 (inactive) | 1.17
25 | CCOC(=O)C1=C[C@@H](c2ccccc2)N(S(=O)(=O)c2ccc(C)cc2)[C@H]1c1ccccc1 | -0.388 (inactive) | 0.119 | 13.8 (active) | 2.21 (inactive) | -0.657 (inactive) | 0.708 (inactive) | -0.8 | -0.395 (inactive) | -0.395 (inactive) | 0.565
26 | COc1cc(NN2C(C(O)c3cc(OC)c(OC)c(OC)c3)C=CC3C(=O)N(c4ccccc4)C(=O)C32)cc(OC)c1OC (stereo not given) | -1.78 (inactive) | 1.02 | 2.73 (inactive) | -0.577 (inactive) | 1.27 (inactive) | -1.19 (inactive) | 1.07 | -3.35 (inactive) | -4.26 (inactive) | -6.87

Reference: PubChem BioAssay
